GLP1R ag – agonists of human GLP-1 receptor | P43220 | 380,000 compounds, 0.007% hits | Potency, µM (top dose mostly 45.6 µM), inactives show at the top dose activation, hits mostly activators | HEK293 GLP-1R CRE-luciferase, luminescence, 4-6 h; cells express a hypersensitive GLP-1R form; also: % of control where 0% means no effect
GLP1R cytotox – cytotoxicity counter-screen for GLP-1 receptor inverse agonists; Potency, µM (doses to about 38.3 µM), for inactives: at the top dose activity change, negative = inhibition, hits mostly inhibitors; AID 624418; 410,000 compounds, 0.13% hits; HEK293 cAMP-luciferase reporter cells, luminescence, 24 h;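 also: loss of luciferase light is scored as toxicity; % is scaled to controls: 0 for no effect and ±100 for the full control effect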
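Luminescence readout: signal drop marks cytotoxicity. Plated cells grew 12 h at 37 °C, 5% CO2, received 23 nL compound for 24 h, then got luciferase reagent, read after 12 min at RT.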
PTHR1 agonist – activates the human parathyroid hormone receptor PTHR1 | Q03431 | HEK293 GP2 PTHR1 cells, GloSensor cAMP luminescence, 1 h | Potency, µM (highest dose often 115 µM), without a hit: at the highest dose activation, actives largely listed as activators | 410,000 compounds, 0.075% hits | AID 743266; also: nearly all actives have a fitted effect of over 55% in size
Target sequence (Q03431 whole entry, looked up): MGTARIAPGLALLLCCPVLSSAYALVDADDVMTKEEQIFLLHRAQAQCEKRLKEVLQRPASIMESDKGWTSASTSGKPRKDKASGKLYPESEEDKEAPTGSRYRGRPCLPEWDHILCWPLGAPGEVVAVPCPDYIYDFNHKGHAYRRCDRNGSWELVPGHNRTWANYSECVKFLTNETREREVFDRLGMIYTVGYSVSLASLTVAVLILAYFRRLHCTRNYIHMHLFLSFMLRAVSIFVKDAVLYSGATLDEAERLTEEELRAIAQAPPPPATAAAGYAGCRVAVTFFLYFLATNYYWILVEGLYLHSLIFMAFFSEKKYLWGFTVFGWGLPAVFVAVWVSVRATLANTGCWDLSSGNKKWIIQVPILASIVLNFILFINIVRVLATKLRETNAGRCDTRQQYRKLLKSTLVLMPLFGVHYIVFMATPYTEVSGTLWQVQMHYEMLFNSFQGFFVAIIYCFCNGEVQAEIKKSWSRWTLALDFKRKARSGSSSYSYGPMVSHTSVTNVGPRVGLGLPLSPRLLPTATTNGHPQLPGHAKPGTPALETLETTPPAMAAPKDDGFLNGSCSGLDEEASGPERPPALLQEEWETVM
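HEK-293-derived GP2 cells expressing PTHR1 and a GloSensor cAMP reporter, 3,000/well, plated overnight, given luciferin plus IBMX (each 0.5 mM as added) for 1 h at 37 °C, then compound for 1 h at 37 °C. Luminescence was read after 15 min at room temperature.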
GLP1R inv ag – acts as inverse agonist at human GLP-1 receptor | P43220 | Potency, µM (top dose mostly 38.3 µM), inactives show top-dose activity change, negative = inhibition, most hits filed as inhibitors | AID 624417 | HEK293 GLP-1R CRE-luciferase, luminescence, 24 h; GLP-1R form is constitutively active | 410,000 compounds, 1.6% hits; also: % is scaled to controls: 0 for no effect and ±100 for the full control effect; nearly all actives have a fitted effect of over 55% in size
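Inverse agonism was detected as reduced cAMP-driven luciferase luminescence after 24 h compound treatment. The cells were HEK293 clones expressing constitutively active human GLP-1R with the reporter. Reporter-only and GPR119 cell lines served as counterscreen controls.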
The depositor's hits bear a star; i = inactive; u = inconclusive; x = no result given; [ ] = remark or other dose. This is a sample that favours compounds with a hit; in the whole collection about 1.7% have one here. Calls follow the shape of the dose curve; as a rule, active = well fitted curve in the direction sought with a large enough effect; inconclusive = small, poorly fitted or top-dose-only effect, or another doubt; inactive = no such curve, though single readings can be large; an effect the other way counts as inactive or inconclusive. Potency is read from the fitted curve at half-maximal effect.

SMILES	GLP1R ag	GLP1R cytotox	PTHR1 agonist	GLP1R inv ag
Cc1ccc(S(=O)(=O)CC(=O)Nc2sc3c(c2C#N)CCCC3)cc1	x	2.4%	u	7.7%
COCCN(C(=O)c1ccccc1F)c1nc(-c2ccc(OC)cc2)cs1	19.1%	15.4%	-18.2%	10µM*
COc1ccc(NC(=O)c2cc(-c3ccc(F)cc3)no2)cc1OC	x	-8.6%	i	11.7%
CCN(c1ccccc1)S(=O)(=O)c1ccc(Cl)c(NC(=O)CN2CCCCCC2)c1	21.3%	-0.3%	-27.2%	1.58µM*
O=C(OCC(F)(F)F)c1cccc(COc2ccc3ccccc3c2)c1	-28.5%	0.8%	-13.8%	2.24µM*
CCCN(C(=O)c1cc2c(=O)oc3ccccc3c2s1)c1ccccc1C	-0.3%	-1.1%	-30.5%	3.6%
COc1ccc(NC(=O)CCC(=O)c2cccs2)cc1S(=O)(=O)Nc1ccc(Cl)cc1	1.2%	u	-19.0%	u
CCOc1ccccc1CNC(=O)c1oc2c(c1C)-c1nn(Cc3cccc(Cl)c3)cc1CC2	x	-4.9%	i	u
COC(=O)c1ccc(C(=O)OC)c(NC(=O)CCC(=O)O)c1	-3.9%	0.0%	i	3.8%
CCCCCCSc1cccc(-c2nc3cc(C)ccn3c2NCc2ccccc2)c1	-0.5%	u	-25.0%	5.01µM*
O=C1CCCCC1Sc1nnc(-c2ccc3c(c2)OCO3)o1 (stereo not given)	-4.5%	-7.3%	-30.1%	3.16µM*
S=C1NC[C@H](CC2CCCCC2)N1CC1CCCCC1	1.1%	5.62µM*	-65.0%	4.47µM*
O=C(NCCN1CCOCC1)c1ccc(Cl)c(Cl)c1	13.5%	-2.5%	i	18.3%
CCN(CC)c1ccc(NC(=O)CN(C)Cc2cccs2)cc1	13.9%	-1.5%	i	11.2µM*
Cc1c(/C=C(\C#N)C(=O)Nc2cccc(Cl)c2)c2ccccc2n1Cc1ccccc1	x	-1.6%	-0.8%	-18.8%
CCOc1cc(CNCc2ccncc2)cc(Br)c1OCc1ccc(F)cc1	10.5%	-13.2%	-27.3%	10µM*
CCCc1cc(C(=O)Nc2ccc(C(=O)c3ccc(C)cc3)cc2)n(C)n1	-3.1%	-8.4%	-27.0%	5.62µM*
CCC(C(=O)Nc1ccccc1-c1ccccc1)c1ccccc1 (stereo not given)	-6.6%	6.3%	-25.6%[57.5 µM]	7.94µM*
Cc1cccc(C)c1OCC(=O)Nc1oc(-c2ccccc2)c(-c2ccccc2)c1C#N	-16.8%	u	-34.5%	10µM*
Cc1ccc(CCNC(=O)c2ccc(CSCc3ccccc3Cl)o2)cc1	x	-0.5%	-28.8%	u
Cc1ccc(-c2cc(=O)c3cc(C)ccc3[nH]2)cc1	-9.8%	-38.1%	-80.0%	3.16µM*
COc1ccc(CCNC(=O)c2cc3sccc3n2Cc2ccc(Cl)cc2)cc1OC	x	2.9%	-30.1%	u
Cc1ccc2[nH]c3c(c2c1)CCCC3=O	1.7%	1.7%	-7.3%	14.7%
O=C(NC1CC2CCC(C1)N2Cc1nnnn1Cc1ccco1)NC12CC3CC(CC(C3)C1)C2 (stereo not given)	-10.7%	-9.1%	-88.2%	10µM*
CC(C)(C)OC(=O)NCCCCCNC(=O)c1nc[nH]c1C(=O)NCC(=O)OCc1ccccc1	-13.3%	-41.6%	-24.5%	11.2µM*
SMILES	GLP1R ag	GLP1R cytotox	PTHR1 agonist	GLP1R inv ag
CC(=O)N1CCc2nc3sc(C(=O)Nc4ccc(Cl)cc4F)c(N)c3c(C(F)(F)F)c2C1	-7.6%	8.4%	i	8.9%
CCN(CC)S(=O)(=O)c1ccc(N/N=C/c2ccc(O)cc2)nc1	7.2%	-7.6%	-22.7%	7.7%
Cc1cc(C)n(C(C)CC(=O)Nc2ccc(C)c(F)c2)n1 (stereo not given)	x	3.4%	-21.3%	-21.5%
Cc1nn(CCCC(=O)NCc2ccccc2)c(=O)c2c1sc1ccccc12	x	2.4%	i	7.4%
CCC(C)C(=O)N1c2ccccc2C(=C2SC(C(=O)OC)=C(C(=O)OC)S2)C(=S)C1(C)C (stereo not given)	-1.1%	9.7%	-82.6%	10µM*
O=C(CCc1ccccc1)NC1(Cc2ccccc2)CCN(CCc2cccs2)C1=O (stereo not given)	19.3%	12.1%	i	10µM*
COc1cc(CNCCN2CCOCC2)ccc1OCc1ccc(Cl)cc1Cl	-12.0%	-28.7%	i	3.16µM*
CCOC(=O)N1CCC(NC(=O)c2ccc3c(c2)N(Cc2ccc(F)cc2)C(=O)c2ccccc2S3=O)CC1 (stereo not given)	1.6%	5.4%	i	0.7%
CCOc1ccc(C(C)=O)cc1COC(=O)CNC(=O)C12CC3CC(CC(C3)C1)C2	20.0%	-4.6%	-21.5%	3.55µM*
O=C(C1CCN(c2nc(-c3ccccc3)nc3c2CCC3)CC1)N1CCCC1	11.4%	-8.7%	-1.7%	u
CCC/C(=C1/c2ccccc2C(=O)N1c1ccccc1)c1ccc(O[C@@H]2CCCCO2)cc1	-6.2%	1.7%	i	12.6µM*
Cn1cc(CN2CCC(CO)CC2)c(-c2ccc(Oc3ccccc3)cc2)n1	3.2%	-13.9%	i	10µM*
COc1ccccc1OCCCCN1CCN(C(c2ccccc2)c2ccccc2)CC1	-4.4%	u	-38.9%	4.47µM*
COC(=O)c1ccccc1NC(=O)CSc1nnc2cc(C)c3cc(C)cc(C)c3n12	x	-5.5%	-4.9%	8.2%
COc1ccc(C(C(=O)Nc2ccc(C(C)C)cc2)N(C)C(=O)Cc2cccs2)cc1 (stereo not given)	x	-11.1%	-31.2%	3.16µM*
O=C(CNc1ccc(F)cc1Cl)Nc1cccc(S(=O)(=O)N2CCCCC2)c1	3.8%	-23.9%	-33.7%	u
COc1ccc(C)cc1Nc1ncnc2c1c(-c1ccccc1)cn2-c1ccc(C)cc1	x	3.2%	i	-13.3%
Cc1ccc([N+](=O)[O-])cc1N(CC(=O)Nc1ccc(S(=O)(=O)Nc2cccc(C(F)(F)F)c2)cc1)S(C)(=O)=O	-19.6%	u	-47.6%	1µM*
O=C(COc1ccccc1-c1ccccc1)N/N=C/c1ccncc1	8.1%	-6.7%	-44.6%	u
CCc1ccccc1NC(c1nnc(-c2cccc(F)c2)o1)c1ccc(F)cc1Cl (stereo not given)	x	-1.0%	i	11.2µM*
NC(=S)NN=C1CCCCCCCCC1	11.7%	4.47µM*	-23.5%	2.82µM*
COC(=O)c1cc(NC(=O)Nc2ccccc2)ccc1Cl	-8.6%	-15.6%	-6.8%	10µM*
O=C(NCc1ccccc1)C(=O)Nc1ccc2nc3n(c(=O)c2c1)CCCCC3	x	-3.3%	-12.1%	5.5%
O=C(Cn1c(-c2cccs2)cc2ccccc21)N1CCN(c2ccccc2F)CC1	x	-1.1%	-52.5%	u
Cc1cc(N2CCN(C)CC2)nc2ccc(NC(=S)NCCCN3CCc4ccccc4C3)cc12	22.2%	4.47µM*	-22.4%	u

Source: PubChem
